Experimental data published in PubChem BioAssay (NCATS).
Inconclusive results are not listed. Unmarked numbers belong to inactive results. The call rests on the fitted dose curve; in most records, active means well fitted cell-killing curve with a large enough effect; inconclusive means small, poorly fitted or top-dose-only effect, or effect the other way; inactive means flat fitted curve, though single readings scatter.

These compounds were tested on Hek293T (assay: Primary qHTS to identify gynecologic anti-cancer compounds using libraries of approved drugs and bioactive compounds (AID 1345084; further: nearly all actives have a fitted effect of over 55% in size)). Conditions: Gynecologic cancer cell panel viability, ATPlite luminescence, 48 h, control line for the selectivity index; series mostly up to 57.5 µM; activity change, negative = cytotoxicity: at the top concentration.
Summary of the method: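 ATP-based viability (ATPlite), 1,000 cells/well, 16 h pre-incubation, 48 h compound at 37 C, 5% CO2, 15 min RT before read.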
On the % scale 0 is the no-effect control and ±100 the full control effect.

SMILES | activity change, negative = cytotoxicity
OCC1OC(Oc2cc(O)cc(/C=C/c3ccc(OC4OC(CO)C(O)C(O)C4O)cc3O)c2)C(O)C(O)C1O (configuration not stated) | -1.95% [at 25.3 µM]
C[C@@H]1O[C@@H](O[C@H]2[C@H](O[C@H]3[C@H](O[C@H]4CC[C@@]5(C)C(CC[C@]6(C)C5CC=C5[C@@H]7CC(C)(C)CC(=O)[C@]7(C)CC[C@]56C)[C@@]4(C)CO)O[C@H](C(=O)O)[C@@H](O)[C@@H]3O)O[C@H](CO)[C@H](O)[C@@H]2O)[C@H](O)[C@H](O)[C@H]1O (some centres not stated) | -1.22% [at 11.6 µM]
CC(O)C/C=C/C=C/C(=O)OC1C=C2COC(=O)C2(O)C2(C)CCCC(C)(C)C12 (configuration not stated) | -4.26% [at 38.5 µM]
C[C@@H]1O[C@@H](O[C@H]2[C@H](O)[C@@H](O[C@@H]3O[C@H](CO)[C@H](O)[C@H](O)[C@H]3O)[C@H](O[C@H]3CC[C@@]4(C)C(CC[C@]5(C)C4CC=C4[C@@H]6CC(C)(C)CC[C@]6(C(=O)O[C@@H]6O[C@H](CO)[C@@H](O)[C@H](O)[C@H]6O)CC[C@]45C)C3(C)C)O[C@@H]2C(=O)O)[C@H](O)[C@H](O)[C@H]1O (some centres not stated) | -2.99% [at 11.6 µM]
COc1ccnc(CCc2nc3ncccc3[nH]2)c1 | 5.26%
CC(=O)O[C@@H]1[C@H](O[C@@H]2OC[C@](O)(CO)[C@H]2O)[C@@H](O[C@@H]2O[C@@H](C)[C@H](O)[C@@H](O[C@@H]3O[C@H](CO)[C@@H](O)[C@H](O)[C@H]3O)[C@H]2O)[C@H](OC(=O)[C@]23CCC(C)(C)C[C@H]2C2=CCC4[C@@]5(C)C[C@H](O)[C@H](O[C@@H]6O[C@H](C(=O)O)[C@@H](O)[C@H](O)[C@H]6O)[C@@](C)(C(=O)O)C5CC[C@@]4(C)[C@]2(C)CC3)O[C@@H]1C (some centres not stated) | 4.41% [at 6.55 µM]
CC(C)CC(=O)O[C@@H]1O[C@H](CO)[C@@H](O[C@H]2O[C@H](C)[C@@H](N[C@H]3C=C(CO)[C@@H](O[C@H]4O[C@H](CO)[C@@H](O[C@H]5O[C@H](CO)[C@@H](O[C@H]6O[C@H](CO)[C@@H](O)[C@H](O)[C@H]6O)[C@H](O)[C@H]5O)[C@H](O)[C@H]4O)[C@H](O)[C@H]3O)[C@H](O)[C@H]2O)[C@H](O)[C@H]1O | 4.85% [at 11.6 µM]
NC[C@H]1CCC[C@@H](CNC(=O)[C@@H](Cc2c[nH]c3ccccc23)NC(=O)N2CCC3(C=Cc4ccccc43)CC2)C1 | -0.367% [at 38.5 µM]
CC1CCC2(C)CCC3(C)C(=CCC4C5(C)CCC(O)C(C)(C(=O)O)C5CCC43C)C2C1C (configuration not stated) | -0.0227% [at 25.3 µM]
C[C@@H]1O[C@@H](O[C@H]2[C@@H]3C=CO[C@@H](O[C@@H]4O[C@H](CO)[C@@H](O)[C@H](O)[C@H]4O)[C@@H]3[C@@]3(CO)O[C@@H]23)[C@H](O)[C@H](O)[C@H]1OC(=O)/C=C/c1ccc(O)cc1 | -1.23% [at 25.3 µM]
CC(CC12CCCN1C(=O)C1CCCN1C2=O)OC(N)=O (configuration not stated) | -13.9% [at 38.5 µM]
CC/C=C\C(O)C(O)C1=C(C)C(=O)C2(O1)C(=O)NC(OC)(C(=O)c1ccccc1)C2O (configuration not stated) | -10.2% [at 25.3 µM]
COc1c2cc(c(O)c1OC)CCCCC(O)CCc1ccc(O)c-2c1 (configuration not stated) | -1.77% [at 38.5 µM]
CC1CC(=O)[C@]2(O)C(C(=O)OCCc3ccc(O)cc3)=CO[C@@H](O[C@@H]3O[C@H](CO)[C@@H](O)[C@H](O)[C@H]3O)[C@H]12 (some centres not stated) | -16% [at 25.3 µM]
COC(=O)C1=CO[C@@H](O[C@@H]2O[C@H](CO)[C@@H](O)[C@H](O)[C@H]2O)C2C1CC(O)C2C (some centres not stated) | -3.41% [at 38.5 µM]
CC(=O)OC[C@]12[C@H](OC(C)=O)[C@H](OC(=O)c3ccccc3)[C@@H]3[C@@H](OC(C)=O)[C@]1(OC3(C)C)[C@H](C)C[C@H](OC(=O)c1ccccc1)[C@@H]2OC(=O)c1ccccc1 | 17.1% [at 25.3 µM]
C[C@]1(C2CCCC2)Cc2cc(OCC(=O)O)c(Cl)c(Cl)c2C1=O | -2.57%
CC(NC(=O)c1ccccc1N)C(=O)O (configuration not stated) | 1.26%
O=C(Nc1ccn(Cc2c(F)cccc2C(F)(F)F)n1)c1c(F)cccc1F | -2.96% [at 11.6 µM]
O=C(OC(C(F)(F)F)C(F)(F)F)N1CCN(Cc2cccc(Oc3ccccc3)c2)CC1 | 3.37%
C[C@H]1CC[C@@]2(OC1)O[C@H]1CC3C4CC[C@H]5C[C@@H](O)CC[C@]5(C)C4CC(=O)[C@]3(C)[C@H]1[C@@H]2C (some centres not stated) | -1.43% [at 25.3 µM]
Cc1oc(S(=O)(=O)N2CCCCC2)cc1NC(=O)Nc1ccccc1 | 0.722%
